PubChem BioAssay AID1159580 (chemical genetic matrix, 2015)
Values joined by “and” are separate entries in the source; they are usually repeats but may differ in a detail not shown here. Equal entries are not always repeated. Hit rate of the full screen: of about 5,500 compounds, about 2,000 (36%) were called active. Inconclusive results (about 18%) are left out. Cut-off read from the data, not from the text of the source: active = normalized growth mostly below about 0.91 (no sharp cut-off); inconclusive = no clear call, values can overlap the other calls; inactive = mostly above about 0.92. Some of the results follow.

Assay: chemical genetic growth profiling, strain panel (AID 1159580);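 note: tested at 20 µM; growth read once vehicle control cultures reached saturation at 30 °C; 1 = growth at the plate median or of vehicle wells; lower values mean less growth of the strain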
Details: S. cerevisiae deletion strains, growth OD

Measured: normalized growth

Cc1ccc(O)cc1
inactive: locus YAL013W, strain DEP1, stronger effect = lower value 1.02 | locus YAL021C, strain ccr4, stronger effect = lower value 1.04 | locus YAL026C, strain drs2, stronger effect = lower value 1.03 | locus YAL030W, strain snc1, stronger effect = lower value 1.02 | locus YBL061C, strain skt5, stronger effect = lower value 1.02 | locus YBR009C, strain hhf1, stronger effect = lower value 1.03 | locus YBR021W, strain FUR4, stronger effect = lower value 1.07 | locus YBR023C, strain chs3, stronger effect = lower value 1.02 | locus YBR171W, strain sec66, stronger effect = lower value 1.02 | locus YBR229C, strain ROT2, stronger effect = lower value 1.02 | locus YBR231C, strain swc5, stronger effect = lower value 0.992 | locus YBR279W, strain paf1, stronger effect = lower value 1.02 | locus YCL011C, strain gbp2, stronger effect = lower value 1.02 | locus YCL016C, strain dcc1, stronger effect = lower value 1.01 | locus YCL029C, strain bik1, stronger effect = lower value 0.985 | locus YCL061C, strain MRC1, stronger effect = lower value 1.02 | locus YCL069W, strain vba3, stronger effect = lower value 1.02 | locus YCR088W, strain abp1, stronger effect = lower value 1.01 | locus YDL005C, strain med2, stronger effect = lower value 1.03 | locus YDL035C, strain GPR1, stronger effect = lower value 1.01 | locus YDL040C, strain nat1, stronger effect = lower value 1.01 | locus YDL074C, strain BRE1, stronger effect = lower value 1.03 | locus YDL101C, strain DUN1, stronger effect = lower value 1.03 | locus YDL134C, strain PPH21, stronger effect = lower value 1.05 | locus YDL185W, strain tfp1, stronger effect = lower value 0.99 | locus YDL192W, strain arf1, stronger effect = lower value 1.04 | locus YDR001C, strain nth1, stronger effect = lower value 1.02 | locus YDR069C, strain doa4, stronger effect = lower value 1.04 | locus YDR101C, strain arx1, stronger effect = lower value 0.98 | locus YDR137W, strain rgp1, stronger effect = lower value 1.04 | locus YDR159W, strain sac3, stronger effect = lower value 1 | locus YDR162C, strain NBP2, stronger effect = lower value 1.03 | locus YDR195W, strain ref2 1.01 | locus YDR297W, strain sur2, stronger effect = lower value 1.03 | locus YDR318W, strain mcm21, stronger effect = lower value 1.01 | locus YDR334W, strain swr1, stronger effect = lower value 1.02 | locus YDR335W, strain msn5, stronger effect = lower value 1.02 | locus YDR388W, stronger effect = lower value 1.02 | locus YDR392W, strain spt3, stronger effect = lower value 0.916 | locus YDR502C, strain sam2, stronger effect = lower value 0.979 | locus YEL003W, strain gim4, stronger effect = lower value 1.01 | locus YEL037C, strain rad23, stronger effect = lower value 1.01 | locus YEL061C, strain CIN8 (second series), stronger effect = lower value 1.01 | locus YEL061C, strain CIN8, stronger effect = lower value 1.02 | locus YER015W, strain faa2, stronger effect = lower value 1.01 | locus YER016W, strain bim1, stronger effect = lower value 1.01 | locus YER110C, stronger effect = lower value 0.991 | locus YER111C, strain swi4, stronger effect = lower value 1.01 | locus YER155C, strain BEM2 (second series), stronger effect = lower value 1.03 | locus YER155C, strain BEM2, stronger effect = lower value 1.02 | locus YER167W, strain BCK2, stronger effect = lower value 1.03 | locus YFR010W, strain ubp6, stronger effect = lower value 1.02 | locus YGL078C, strain dbp3, stronger effect = lower value 0.989 | locus YGL086W, strain mad1, stronger effect = lower value 1.01 | locus YGL167C, strain pmr1, stronger effect = lower value 1.01 | locus YGL173C, strain kem1, stronger effect = lower value 1.04 | locus YGL227W, strain vid30, stronger effect = lower value 1.02 | locus YGL240W, strain doc1, stronger effect = lower value 1.02 | locus YGL248W, strain PDE1, stronger effect = lower value 1.07 | locus YGL253W, strain hxk2, stronger effect = lower value 1.03 | locus YGR135W, strain pre9, stronger effect = lower value 1.01 | locus YGR229C, strain SMI1, stronger effect = lower value 1.04 | locus YGR252W, strain gcn5, stronger effect = lower value 0.966 | locus YHR013C, strain ard1, stronger effect = lower value 1.02 | locus YHR027C, strain rpn1, stronger effect = lower value 1.02 | locus YHR030C, strain SLT2, stronger effect = lower value 1.03 and 1 | locus YHR079C, strain IRE1 (second series), stronger effect = lower value 1.01 | locus YHR079C, strain IRE1, stronger effect = lower value 1 | locus YHR094C, strain hxt1, stronger effect = lower value 0.99 | locus YHR129C, strain ARP1, stronger effect = lower value 1.03 | locus YHR142W, strain chs7, stronger effect = lower value 1.03 | locus YHR200W, strain rpn10, stronger effect = lower value 1.01 | locus YIL066C, strain RNR3, stronger effect = lower value 1.06 | locus YIL073C, strain SPO22, stronger effect = lower value 1.03 | locus YIL125W, strain kgd1, stronger effect = lower value 0.994 | locus YIR030C, strain dcg1, stronger effect = lower value 1.01 | locus YJL092W, strain hpr5, stronger effect = lower value 1.02 | locus YJL095W, strain BCK1 (second series), stronger effect = lower value 1.01 | locus YJL095W, strain BCK1, stronger effect = lower value 1.07 and 1.02 | locus YJL115W, strain asf1, stronger effect = lower value 1.01 | locus YJL129C, strain trk1, stronger effect = lower value 1.01 | locus YJL134W, strain LCB3, stronger effect = lower value 1.02 | locus YJL154C, strain vps35, stronger effect = lower value 1.03 | locus YJL164C, strain tpk1, stronger effect = lower value 1.02 | locus YJL166W, strain qcr8, stronger effect = lower value 1.02 | locus YJL168C, strain set2, stronger effect = lower value 0.994 | locus YJL187C, strain SWE1 (second series), stronger effect = lower value 1.04 | locus YJR043C, strain POL32, stronger effect = lower value 1.01 | locus YJR066W, strain TOR1, stronger effect = lower value 0.987 | locus YKL009W, strain mrt4, stronger effect = lower value 1.01 | locus YKL068W, stronger effect = lower value 1 | locus YKL085W, strain MDH1 (second series), stronger effect = lower value 1 | locus YKL085W, strain MDH1, stronger effect = lower value 1 | locus YKL160W, strain elf1, stronger effect = lower value 1.01 | locus YKR001C, strain vps1, stronger effect = lower value 0.998 | locus YKR026C, strain gcn3, stronger effect = lower value 1.02 | locus YKR091W, strain srl3, stronger effect = lower value 1.02 | locus YLL001W, strain dnm1, stronger effect = lower value 0.984 | locus YLL026W, stronger effect = lower value 1.01 | locus YLL041C, strain sdh2, stronger effect = lower value 1.02 | locus YLR027C, strain aat2, stronger effect = lower value 1.03 | locus YLR039C, strain RIC1, stronger effect = lower value 1.05 | locus YLR058C, strain SHM2, stronger effect = lower value 1.04 | locus YLR102C, strain apc9, stronger effect = lower value 0.993 | locus YLR113W, strain HOG1, stronger effect = lower value 1.01 | locus YLR221C, strain rsa3, stronger effect = lower value 1.03 | locus YLR258W, strain gsy2, stronger effect = lower value 1.01 | locus YLR262C, strain YPT6 (second series), stronger effect = lower value 1.04 | locus YLR262C, strain YPT6, stronger effect = lower value 1.07 | locus YLR268W, strain sec22, stronger effect = lower value 0.998 | locus YLR320W, strain mms22, stronger effect = lower value 1.02 | locus YLR330W, strain CHS5, stronger effect = lower value 1.03 | locus YLR342W, strain FKS1 (second series), stronger effect = lower value 1.08 | locus YLR342W, strain FKS1, stronger effect = lower value 1.02 | locus YLR357W, strain rsc2, stronger effect = lower value 1.01 | locus YLR370C, strain arc18, stronger effect = lower value 1.01 | locus YLR371W, strain rom2, stronger effect = lower value 1.02 | locus YLR384C, strain iki3, stronger effect = lower value 1.02 | locus YLR418C, strain cdc73, stronger effect = lower value 1.04 | locus YML016C, strain PPZ1, stronger effect = lower value 1.04 | locus YML032C, strain rad52, stronger effect = lower value 1 | locus YML120C, strain ndi1, stronger effect = lower value 1.01 | locus YML124C, strain tub3, stronger effect = lower value 0.999 | locus YMR058W, strain fet3, stronger effect = lower value 1.03 | locus YMR078C, strain ctf18, stronger effect = lower value 1 | locus YMR125W, strain sto1, stronger effect = lower value 1.03 | locus YMR129W, stronger effect = lower value 1.01 | locus YMR205C, strain PFK2, stronger effect = lower value 1.03 | locus YMR223W, strain ubp8, stronger effect = lower value 1.02 | locus YMR231W, strain pep5, stronger effect = lower value 1.02 | locus YMR263W, strain SAP30, stronger effect = lower value 1.02 | locus YMR307W, strain GAS1, stronger effect = lower value 1.13 | locus YNL067W, strain RPL9B, stronger effect = lower value 1.02 | locus YNL071W, strain lat1, stronger effect = lower value 1.02 | locus YNL128W, strain TEP1, stronger effect = lower value 1.02 | locus YNL183C, strain NPR1, stronger effect = lower value 0.951 | locus YNL209W, strain ssb2, stronger effect = lower value 1.01 | locus YNL233W, strain BNI4, stronger effect = lower value 1.05 | locus YNL248C, strain rpa49, stronger effect = lower value 1.03 | locus YNL250W, strain rad50, stronger effect = lower value 0.996 | locus YNL271C, strain bni1, stronger effect = lower value 0.994 | locus YNL298W, strain CLA4, stronger effect = lower value 1 | locus YNL307C, strain MCK1, stronger effect = lower value 1.01 | locus YNL322C, strain KRE1 (second series), stronger effect = lower value 1.02 | locus YNR049C, strain mso1, stronger effect = lower value 1.02 | locus YNR052C, strain pop2, stronger effect = lower value 0.997 | locus YOL006C, strain TOP1, stronger effect = lower value 1.01 | locus YOL012C, strain htz1 1.54 | locus YOL147C, strain pex11, stronger effect = lower value 1.01 | locus YOR001W, strain rrp6, stronger effect = lower value 0.984 | locus YOR061W, strain CKA2, stronger effect = lower value 1.02 | locus YOR069W, strain VPS5, stronger effect = lower value 1.02 | locus YOR070C, strain gyp1, stronger effect = lower value 1.01 | locus YOR080W, strain dia2, stronger effect = lower value 1.01 | locus YOR083W, strain WHI5, stronger effect = lower value 1.01 | locus YOR106W, strain vam3, stronger effect = lower value 1.01 | locus YOR136W, strain idh2, stronger effect = lower value 0.99 | locus YOR144C, strain elg1, stronger effect = lower value 0.999 | locus YOR184W, strain ser1, stronger effect = lower value 1.02 | locus YOR231W, strain MKK1, stronger effect = lower value 0.993 | locus YOR265W, strain rbl2, stronger effect = lower value 1.03 | locus YOR270C, strain vph1, stronger effect = lower value 1.08 | locus YOR290C, strain snf2, stronger effect = lower value 1.02 | locus YOR316C, strain cot1, stronger effect = lower value 0.999 | locus YPL051W, strain arl3, stronger effect = lower value 1.01 | locus YPL055C, strain LGE1, stronger effect = lower value 1.05 | locus YPL078C, strain atp4, stronger effect = lower value 1.02 | locus YPL106C, strain sse1, stronger effect = lower value 1.01 | locus YPL240C, strain hsp82, stronger effect = lower value 1.01 | locus YPL241C, strain CIN2, stronger effect = lower value 1.01 | locus YPL256C, strain CLN2, stronger effect = lower value 1.03 | locus YPR119W, strain clb2, stronger effect = lower value 0.995 | locus YPR141C, strain kar3, stronger effect = lower value 1 | locus YPR163C, strain tif3, stronger effect = lower value 1 | locus YPR167C, strain met16, stronger effect = lower value 1.02 | strain wtn01, stronger effect = lower value 1.03
